# Pol beta inh: qHTS Assay for Inhibitors of DNA Polymerase Beta; Pol beta primer extension/strand displacement, fluorescence kinetic; Potency, µM (titrated, usually from 114 µM), for the others: top-dose activity change, negative = inhibition, most hits filed as inhibitors; 340,000 tested, 1.3% active; P06746; further: on the % scale 0 is the no-effect control and ±100 the full control effect
#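 10 nM enzyme + cpd, 15 min RT; start with substrate 50 nM final; read 0 min and after 10 min RT. Corrected, normalized data; 4-parameter Hill curve fit.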
# FEN1 inhibitor: qHTS Assay for the Inhibitors of Human Flap endonuclease 1 (FEN1) | Recombinant FEN1 flap cleavage, fluorescence, 15 min | P39748 | AID 588795, 2011 | 390,000 tested, 0.35% active | Potency, µM (doses to about 114 µM), for the others: at the highest dose activity change, negative = inhibition, actives largely listed as inhibitors; further: on the % scale 0 is the no-effect control and ±100 the full control effect; nearly all actives have a fitted effect of over 65% in size
#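 Concentration–response screening of FEN1 (10 nM): 15 min compound preincubation at room temperature, reaction started with 50 nM substrate and read at 0 and 15 min. Corrected, normalized data were fitted by a four-parameter Hill equation.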
# Pol iota inh: qHTS for Inhibitors of Polymerase Iota; DNA polymerase iota (Homo sapiens), Q9UNA4; Pol iota fluorescent replication assay, 10 min; Potency, µM (series often up to 115 µM), for the others: at the top dose activity, negative = inhibition, usual class: inhibitors; 390,000 tested, 1% active
# Target sequence (Q9UNA4 whole entry, looked up): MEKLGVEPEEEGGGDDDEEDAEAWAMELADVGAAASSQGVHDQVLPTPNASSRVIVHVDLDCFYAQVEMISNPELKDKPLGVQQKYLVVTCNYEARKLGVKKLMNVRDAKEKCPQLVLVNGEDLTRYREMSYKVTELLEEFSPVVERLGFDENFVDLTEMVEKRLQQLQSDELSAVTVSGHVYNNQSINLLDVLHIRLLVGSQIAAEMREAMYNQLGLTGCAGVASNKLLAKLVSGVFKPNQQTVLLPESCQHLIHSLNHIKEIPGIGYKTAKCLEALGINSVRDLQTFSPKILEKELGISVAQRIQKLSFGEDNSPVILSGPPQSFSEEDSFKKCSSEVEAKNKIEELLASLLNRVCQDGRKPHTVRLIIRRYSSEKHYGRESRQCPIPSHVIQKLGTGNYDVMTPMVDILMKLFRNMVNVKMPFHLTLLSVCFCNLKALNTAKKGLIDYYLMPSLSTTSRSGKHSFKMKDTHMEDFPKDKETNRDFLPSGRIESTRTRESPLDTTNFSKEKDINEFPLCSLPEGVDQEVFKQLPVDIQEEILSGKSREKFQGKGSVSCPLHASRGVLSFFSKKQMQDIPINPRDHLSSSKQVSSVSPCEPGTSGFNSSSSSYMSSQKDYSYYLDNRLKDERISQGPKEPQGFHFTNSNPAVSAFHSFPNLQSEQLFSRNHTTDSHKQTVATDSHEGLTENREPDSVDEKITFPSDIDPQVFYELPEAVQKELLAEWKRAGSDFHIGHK
#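 Pol iota at 10 nM preincubated 15 min with compounds at room temperature; reaction started with fluorescent substrate, 50 nM final. Fluorescence read kinetically at 0 and 10 min; buffer-only wells as negative control.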
# WRN helicase inh: qHTS for Inhibitors of WRN Helicase; Bifunctional 3'-5' exonuclease/ATP-dependent helicase WRN (Homo sapiens), Q14191; WRN helicase unwinding, fluorescent forked duplex, kinetic; Potency, µM (titrated, usually from 114 µM), for inactives: at the top dose activity change, negative = inhibition, most hits filed as inhibitors; 360,000 tested, 0.46% active; further: on the % scale 0 is the no-effect control and ±100 the full control effect; nearly all actives have a fitted effect of over 55% in size
#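 Enzyme (20 nM final) and test compound sit together 15 min at room temperature before substrate addition. Substrate is a single-forked duplex oligonucleotide (100 nM) labelled with fluorophore and quencher, with 2 mM ATP; helicase unwinding raises red fluorescence, read kinetically.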
# POLK inh: qHTS for Inhibitors of Polymerase Kappa. DNA polymerase kappa (Homo sapiens), Q9UBT6. purified Pol kappa, fluorescent DNA synthesis assay, 10 min. Potency, µM (highest dose often 107 µM), inactives show at the top dose activity, negative = inhibition, hits mostly inhibitors. 400,000 tested, 0.53% active; further: on the % scale 0 is the no-effect control and ±100 the full control effect
#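 Kinetic fluorescence screen: compound preincubated 15 min RT with 10 nM enzyme; 50 nM substrate (final) initiates; reads at 0/10 min.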
# POLH inh: qHTS for Inhibitors of Polymerase Eta. DNA polymerase eta (Homo sapiens), Q9Y253. recombinant Pol eta, fluorescent DNA replication assay. Potency, µM (titrated, usually from 114 µM), without a hit: at the highest dose activity change, negative = inhibition, hits mostly inhibitors. 390,000 tested, 1.2% active. AID 588591, 2011; further: on the % scale 0 is the no-effect control and ±100 the full control effect
#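 Pol eta at 10 nM preincubated with compounds 15 min at room temperature; reaction started with fluorescent substrate (50 nM final) and read kinetically at 0 and 10 min.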
# Numbers without * were called inactive; ? = inconclusive; nt = no result given; [ ] = another dose, or the depositor's remark. Shown are actives, neighbours in structure and some others; about 2.4% of the full set was active somewhere. The call rests on the fitted dose curve; in most records, active means well fitted curve in the direction sought with a large enough effect; inconclusive means small, poorly fitted or top-dose-only effect, or another doubt; inactive means no such curve, though single readings can be large; an effect the other way counts as inactive or inconclusive. Potency means the concentration at half of the fitted maximal effect.
SMILES,Pol beta inh,FEN1 inhibitor,Pol iota inh,WRN helicase inh,POLK inh,POLH inh
Cc1ccc(-c2nc(N(C)C3CCN(C)CC3)c3ccccc3n2)cc1,28µM*,?,?,-12%,-8%,1%
COc1ccccc1N1C(=O)NC(=O)/C(=C/c2ccc3c(c2)Cc2ccccc2-3)C1=O,1%,79µM*,?,-20%[11.6 µM],-3%,-20%
O=[N+]([O-])c1ccc(N2CCCC2)c(F)c1Br,42%,-2%,?,3%,-4%,-14%
Cc1cccc(N2C(=O)NC(=O)/C(=C/c3ccc([N+](=O)[O-])o3)C2=O)c1,5.6µM*,20µM*,3.2µM*,28µM*,8.9µM*,2.5µM*
Cc1ccc(N2C(=O)/C(=C/c3ccc(CN(CCC#N)S(C)(=O)=O)o3)C(=O)NC2=S)cc1C,20µM*,nt,nt,nt,nt,nt
CN1C(=O)/C(=C\c2ccc(N3CCCCCC3)cc2)C(=O)NC1=S,-29%,-8%,-10%,-17%,-15%,-11%
CCOC(=O)c1c(/N=C/C2C(=O)NC(=S)NC2=O)sc2c1CCC2,1%,-22%,41%,56µM*,-23%,1%
N#Cc1ncc(Br)cn1,nt,18%,31%,nt,7%,nt
Cc1cccn2c(=O)c(/C=C(\C#N)c3nc4ccccc4s3)c(Oc3ccc(F)cc3)nc12,?,?,?,nt,-4%,79µM*
N=C(N)c1ccc(-c2ccc(-c3ccc(C(=N)N)cc3)o2)cc1,nt,40µM*,10µM*,nt,13µM*,nt
CN1C(=O)/C(=C/c2ccc(Cl)s2)C(=O)NC1=S,4%,-24%,?,14µM*,-24%,?
O=C1NC(=O)N(c2ccccc2)C(=O)/C1=C\c1ccc([N+](=O)[O-])o1,7.9µM*,nt,nt,nt,nt,nt
COP(=S)(OC)Oc1ccc([N+](=O)[O-])cc1,nt,nt,nt,nt,-17%[60.1 µM],nt
CN(C)C1C(=O)C(C(N)=O)=C(O)C2(O)C(=O)C3=C(O)c4c(O)cccc4C(C)(O)C3C(O)C12 (centres undefined),11µM*,-8%,-8%,-35%,-4%,-9%
Cc1cc(/C=C2/C(=O)NC(=O)N(Cc3ccco3)C2=O)c(C)n1-c1ccccc1O,28µM*,0%,45µM*,-11%[11.6 µM],-33%,50µM*
Cn1cccc1/C=C1/C(=O)NC(=O)N(Cc2ccc(F)cc2)C1=O,1%,-6%,40µM*,?,71µM*,79µM*
O=c1cc(C2CCNCC2)[nH][nH]1,3%,-13%,0.89µM*,5%,0%,14%
CCOc1ccc(N2C(=O)NC(=O)/C(=C\c3ccccc3[N+](=O)[O-])C2=O)cc1,-11%,-24%,?,-6%,-14%,2%
CCCN(CCC)c1c([N+](=O)[O-])cc(S(N)(=O)=O)cc1[N+](=O)[O-],nt,nt,nt,nt,3%[60.1 µM],nt
C[C@H](CCC(=O)O)C[C@H](C)C[C@H](C)C(=O)/C=C(\O)[C@H](C)C[C@H](C)C/C=C/[C@@H](C)[C@@H](O)[C@@H](C)[C@@H](O)C[C@@H]1CC[C@@](C)([C@H]2CC[C@@](C)([C@@H](C)O)O2)O1,nt,nt,nt,nt,-16%[60.1 µM],nt
CCOP(=O)(OCC)C(O)c1ccc2c(c1)OCO2 (centres undefined),39%,-11%,-9%,4%,-3%,-6%
CCOc1ccc(NC(=O)CSc2oc(-c3ccccc3)nc2S(=O)(=O)c2ccc(Cl)cc2)cc1,?,10%,-5%,nt,0%,-8%
O=C1CC2OCC=C3CN4CCC56c7cc([N+](=O)[O-])ccc7N1C5C2C3CC46 (centres undefined),6%,2%,8%,7%,0%,-17%
Nc1nc(NCc2ccc(F)cc2)c2[nH]cnc2n1,nt,-9%,56%,nt,12%,nt
Cc1ccc(S(=O)(=O)N(CC(=O)N/N=C\c2cccs2)c2cccc3cccnc23)cc1,40µM*,-4%,?,-11%,-10%,?
SMILES,Pol beta inh,FEN1 inhibitor,Pol iota inh,WRN helicase inh,POLK inh,POLH inh
C[C@@H]1O[C@@H](O[C@@H]2C=C3CC[C@@H]4[C@@H](CC[C@]5(C)[C@H](c6ccc(=O)oc6)CC[C@@]45O)[C@@]3(C)CC2)[C@H](O)[C@H](O)[C@H]1O,nt,-5%,-9%,nt,-4%,nt
COc1cc(NCCCn2cnc(C(=O)Nc3ccc(C)c(C)c3)n2)cc(OC)c1OC,nt,-11%,27%,-5%,-4%,-18%
CCCCn1c(O)c(/C=N/NC(=O)c2ccncc2)c(=O)[nH]c1=S,?,-6%,92%,32µM*,-4%,?
O=C(Nc1ccc(Br)cc1C(=O)O)c1ccc2c(c1)C(=O)N(Cc1ccccc1)C2=O,15%,?,72%,?,-7%,28µM*
CCc1nnc(NC(=O)CSc2ccc(-c3ccco3)nn2)s1,14µM*,2%,14%,-1%,1%,-20%
COc1ccc2c(c1)[C@@]13CCCCC1[C@@H](C2)N(C)CC3 (some centres undefined),nt,nt,nt,nt,-2%[60.1 µM],nt
CCC(Oc1ccccc1OC)C(=O)Nc1ccc2c(c1)OCCO2 (centres undefined),-10%,12%,40%,2%,-1%,-14%
COc1ccc(CCn2c(NN=C3CCCCC3)nc3c2c(=O)[nH]c(=O)n3C)cc1,-23%,7%,18µM*,-5%,-18%,?
Fc1ccc(C(OCCN2CCN(C/C=C/c3ccccc3)CC2)c2ccc(F)cc2)cc1,nt,nt,nt,nt,0%[19.4 µM],nt

# Bioassay records (PubChem BioAssay)
